# Test results as given in PubChem BioAssay (NCI).
# About 79,000 compounds went through this panel and 15% of them were active in at least one assay; those are over-represented in the sample as a whole. A number with no mark means an inactive call. Activity calls are given as the source filed them. Cut-off read from the data, not from the text of the source: active = growth inhibition above about 70%; inactive = the rest.
# Experiments:
# [1] = NCI Yeast Anticancer Drug Screen. Data for the rad52 strain (AID 147);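 note: 0% = growth of vehicle-treated control cultures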; conditions: S. cerevisiae rad52 mutant growth inhibition, hits give high values
# Procedure, shortened: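 Screen used a yeast mutant impaired in DNA repair. After compound exposure, growth was measured. Values reflect inhibition compared with vehicle-treated cells.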
# [2] = NCI Yeast Anticancer Drug Screen. Data for the wt1 strain (AID 149);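 note: 0% = growth of vehicle-treated wt1 cultures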; conditions: S. cerevisiae wt1 strain (SPY 50644) growth inhibition, hits give high values
# Procedure, shortened: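 Yeast wt1 strain exposed to compounds; growth inhibition measured relative to vehicle-treated controls.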
# [3] = NCI Yeast Anticancer Drug Screen. Data for the rad50EPP+ strain (AID 151);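 note: 0% = growth of vehicle-treated control cultures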; conditions: S. cerevisiae rad50 mutant strain, hits give high values
# Procedure, shortened: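 Exposing the rad50EPP+ strain to each compound, growth was compared with vehicle-only cultures to give inhibition.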
# [4] = NCI Yeast Anticancer Drug Screen. Data for the mgt1 strain (AID 153); conditions: S. cerevisiae mgt1 mutant growth inhibition, hits give high values
# Procedure, shortened: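 Genetically defined yeast (mgt1) treated with compound; inhibition of growth expressed against vehicle-treated controls.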
# [5] = NCI Yeast Anticancer Drug Screen. Data for the rad50 strain (AID 155);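 note: 0% = growth of vehicle-only cultures of the same strain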; conditions: S. cerevisiae rad50 strain growth inhibition, hits give high values
# Procedure, shortened: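 Yeast carrying a defined DNA repair defect were exposed to test compounds, and growth was compared with vehicle-treated controls to give percent inhibition.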
# [6] = NCI Yeast Anticancer Drug Screen. Data for the mec2-1 strain (AID 157); conditions: S. cerevisiae mec2-1 strain, hits give high values
# Procedure, shortened: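 Readout is yeast growth inhibition, normalised to vehicle-treated controls, in the mec2-1 strain exposed to compound.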
# [7] = NCI Yeast Anticancer Drug Screen. Data for the rad14 strain (AID 159);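 note: 0% = growth of vehicle-treated control cultures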; conditions: S. cerevisiae rad14 strain growth inhibition, hits give high values
# Procedure, shortened: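 Yeast cells carrying a defined DNA-repair defect were exposed to compounds, and growth inhibition was calculated relative to vehicle-treated control cultures.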
# [8] = NCI Yeast Anticancer Drug Screen. Data for the sgs1 mgt1 strain (AID 161);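 note: 0% = growth of cultures given vehicle only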; conditions: S. cerevisiae sgs1 mgt1 strain, hits give high values
# Procedure, shortened: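 Compounds are added to genetically altered yeast, and growth is compared with cultures given vehicle alone to give percent inhibition.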
# [9] = NCI Yeast Anticancer Drug Screen. Data for the CLN2oe strain (AID 163);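 note: 0% = growth of vehicle-only control cultures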; conditions: S. cerevisiae CLN2oe strain, hits give high values
# Procedure, shortened: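 Values reflect how much compound exposure reduced yeast growth, referenced to vehicle-exposed cells. Assay organism is a strain with a defined genetic change affecting cell-cycle control.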
# [10] = NCI Yeast Anticancer Drug Screen. Data for the cln2 rad14 strain (AID 165);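 note: 0% = growth equal to vehicle treated cultures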; conditions: S. cerevisiae cln2 rad14 strain, hits give high values
# Procedure, shortened: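 Relative to vehicle controls, growth inhibition of compound-treated cln2 rad14 yeast was recorded.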
# [11] = NCI Yeast Anticancer Drug Screen. Data for the bub3 strain (AID 167); conditions: S. cerevisiae bub3 mutant strain, hits give high values
# Procedure, shortened: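 Compounds were applied to a genetically altered yeast strain carrying a cell-cycle control defect. Growth inhibition was scored against vehicle-treated controls.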
# [12] = NCI Yeast Anticancer Drug Screen. Data for the wt2 strain (AID 169);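 note: 0% = growth of vehicle-treated yeast cultures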; conditions: S. cerevisiae wt2 strain growth inhibition, hits give high values
# Procedure, shortened: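 Values express reduction in yeast growth under compound treatment, referenced to vehicle-treated cells.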
# [13] = NCI Yeast Anticancer Drug Screen. Data for the mlh1 strain (AID 171);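 note: 0% = growth of vehicle-treated control cultures of the same strain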; conditions: S. cerevisiae mlh1 strain growth inhibition, hits give high values
# Procedure, shortened: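 Steps: expose the defined-mutant yeast strain to compound; expose a parallel culture to vehicle; measure growth; express compound effect as inhibition relative to the vehicle culture.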
# [14] = NCI Yeast Anticancer Drug Screen. Data for the sgs1 strain (AID 173);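 note: 0% = growth of vehicle-only control cultures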; conditions: S. cerevisiae sgs1 mutant, hits give high values
# Procedure, shortened: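 Treat defined-mutant yeast with compound; measure growth; calculate inhibition relative to vehicle-treated cells.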
# [15] = NCI Yeast Anticancer Drug Screen. Data for the mlh1 rad18 strain (AID 175); conditions: S. cerevisiae mlh1 rad18 strain growth inhibition, hits give high values
# Procedure, shortened: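 Test agents were incubated with a yeast strain of defined genotype (DNA damage repair defect). Inhibition of growth was derived by comparison with vehicle-exposed cultures.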
# [16] = NCI Yeast Anticancer Drug Screen. Data for the rad18 strain (AID 177); conditions: S. cerevisiae rad18 mutant growth inhibition, hits give high values
# Procedure, shortened: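 A genetically defined yeast mutant impaired in DNA damage repair was treated with test compounds, then its growth was measured against cultures receiving vehicle alone.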
# [17] = at 5.0 µM (retest, dose inferred, filed as 0.5)
# [18] = at 50.0 µM (retest, dose inferred, filed as 5.0)
structure (smiles),measurement,setting,value
COC(=O)c1cc(-c2ccc(C)cc2)[nH]c(=O)c1C#N,growth inhibition,[1]; at 1.2 µM,-2%
same,growth inhibition,[1]; at 3.7 µM,0%
same,growth inhibition,[1]; at 11.0 µM,1%
same,growth inhibition,[1]; at 33.0 µM,-1%
same,growth inhibition,[1]; at 100.0 µM,-4%
same,growth inhibition,[2]; at 1.2 µM,-2%
same,growth inhibition,[2]; at 3.7 µM,-1%
same,growth inhibition,[2]; at 11.0 µM,-1%
same,growth inhibition,[2]; at 33.0 µM,-1%
same,growth inhibition,[2]; at 100.0 µM,0%
same,growth inhibition,[3]; at 1.2 µM,-5%
same,growth inhibition,[3]; at 3.7 µM,-4%
same,growth inhibition,[3]; at 11.0 µM,-5%
same,growth inhibition,[3]; at 33.0 µM,-6%
same,growth inhibition,[3]; at 100.0 µM,-4%
same,growth inhibition,[4]; at 1.2 µM,0%
same,growth inhibition,[4]; at 3.7 µM,0%
same,growth inhibition,[4]; at 11.0 µM,0%
same,growth inhibition,[4]; at 33.0 µM,-1%
same,growth inhibition,[4]; at 100.0 µM,0%
same,growth inhibition,[5]; at 1.2 µM,-1%
same,growth inhibition,[5]; at 3.7 µM,-2%
same,growth inhibition,[5]; [17],-5%
same,growth inhibition,[5]; at 11.0 µM,0%
same,growth inhibition,[5]; at 33.0 µM,-4%
same,growth inhibition,[5]; [18],9%
same,growth inhibition,[5]; at 50.0 µM,86.5% (active)
same,growth inhibition,[5]; at 100.0 µM,-2%
same,growth inhibition,[6]; at 1.2 µM,0%
same,growth inhibition,[6]; at 3.7 µM,0%
same,growth inhibition,[6]; [17],11%
same,growth inhibition,[6]; at 11.0 µM,-2%
same,growth inhibition,[6]; at 33.0 µM,-1%
same,growth inhibition,[6]; [18],24%
same,growth inhibition,[6]; at 50.0 µM,56.9%
same,growth inhibition,[6]; at 100.0 µM,10%
same,growth inhibition,[7]; at 1.2 µM,1%
same,growth inhibition,[7]; at 3.7 µM,-6%
same,growth inhibition,[7]; at 11.0 µM,-6%
same,growth inhibition,[7]; at 33.0 µM,-19%
same,growth inhibition,[7]; at 100.0 µM,-11%
same,growth inhibition,[8]; [17],-4%
same,growth inhibition,[8]; [18],20%
same,growth inhibition,[8]; at 50.0 µM,84.3% (active)
same,growth inhibition,[9]; at 1.2 µM,-3%
same,growth inhibition,[9]; at 3.7 µM,1%
same,growth inhibition,[9]; at 11.0 µM,-1%
same,growth inhibition,[9]; at 33.0 µM,3%
same,growth inhibition,[9]; at 100.0 µM,4%
same,growth inhibition,[10]; [17],30%
same,growth inhibition,[10]; [18],43%
same,growth inhibition,[10]; at 50.0 µM,66%
same,growth inhibition,[11]; at 1.2 µM,-8%
same,growth inhibition,[11]; at 3.7 µM,-6%
same,growth inhibition,[11]; [17],33%
same,growth inhibition,[11]; at 11.0 µM,6%
same,growth inhibition,[11]; at 33.0 µM,-2%
same,growth inhibition,[11]; [18],16%
same,growth inhibition,[11]; at 50.0 µM,52.6%
same,growth inhibition,[11]; at 100.0 µM,-7%
same,growth inhibition,[12]; at 1.2 µM,-2%
same,growth inhibition,[12]; at 3.7 µM,0%
same,growth inhibition,[12]; at 11.0 µM,-2%
same,growth inhibition,[12]; at 33.0 µM,-2%
same,growth inhibition,[12]; at 100.0 µM,-2%
same,growth inhibition,[13]; at 1.2 µM,-6%
same,growth inhibition,[13]; at 3.7 µM,-2%
same,growth inhibition,[13]; at 11.0 µM,0%
same,growth inhibition,[13]; at 33.0 µM,0%
same,growth inhibition,[13]; at 100.0 µM,-21%
same,growth inhibition,[14]; at 1.2 µM,-4%
same,growth inhibition,[14]; at 3.7 µM,-1%
same,growth inhibition,[14]; at 11.0 µM,-1%
same,growth inhibition,[14]; at 33.0 µM,-2%
same,growth inhibition,[14]; at 100.0 µM,-4%
same,growth inhibition,[15]; [17],0%
same,growth inhibition,[15]; [18],-1%
same,growth inhibition,[15]; at 50.0 µM,90.2% (active)
same,growth inhibition,[16]; at 1.2 µM,-17%
same,growth inhibition,[16]; at 3.7 µM,-11%
same,growth inhibition,[16]; at 11.0 µM,-16%
same,growth inhibition,[16]; at 33.0 µM,-11%
same,growth inhibition,[16]; at 100.0 µM,-18%
